According to the supplement of paper PMC6555819:

Legend:
Assay in all cases: PBM binding z-score (relative to random genomic background probes); higher = stronger binding; sequences stand for … in GC…GCGATTGACAGCGTAGAATGAAGG
[1] = tested on: FXR:RXRa (NR concentration 270 nM, RXRa partner concentration 90 nM)
In short: (§1)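 For binding z-scores, the reference was random background probes on custom Agilent 4×180K protein-binding microarrays. These arrays were incubated 1 h with ligand-free nuclear receptor dimers in PBS pH 7.4, 2% milk, 0.02% Triton X-100, 1 mM DTT, 0.2 mg/mL BSA and 0.4 mg/ml salmon testes DNA. Fluorescence was scanned after antibody detection of each partner (one per run) and regression-normalized.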

[2] = tested on: LXRa:RXRa (NR concentration 270 nM, RXRa partner concentration 90 nM)
In short: as §1

[3] = tested on: LXRa homodimer (NR concentration 270 nM)
In short: as §1

[4] = tested on: LXRb:RXRa (NR concentration 270 nM, RXRa partner concentration 90 nM)
In short: as §1

[5] = tested on: LXRb homodimer (NR concentration 270 nM)
In short: as §1

[6] = tested on: PPARa:RXRa (NR concentration 270 nM, RXRa partner concentration 90 nM)
In short: as §1

[7] = tested on: PPARg:RXRa (NR concentration 180 nM, RXRa partner concentration 90 nM)
In short: as §1

[8] = tested on: PPARg:RXRa 270nM:90nM, anti-RXR (NR concentration 270 nM, RXRa partner concentration 90 nM)
In short: as §1

[9] = tested on: PPARg:RXRa 30nM:10nM, anti-RXR (NR concentration 30 nM, RXRa partner concentration 10 nM)
In short: as §1

[10] = tested on: PPARg:RXRa 90nM:30nM, anti-RXR (NR concentration 90 nM, RXRa partner concentration 30 nM)
In short: as §1

Sequence	PBM binding z-score [1]	PBM binding z-score [2]	PBM binding z-score [3]	PBM binding z-score [4]	PBM binding z-score [5]	PBM binding z-score [6]	PBM binding z-score [7]	PBM binding z-score [8]	PBM binding z-score [9]	PBM binding z-score [10]
TGAATTAGGTTATAAGATCAGGGAACGTTGCAAA	0.295	0.216	-0.00025	0.474	0.221	1.97	2.18	3.06	1.96	2.45
CGTCCAAGGTCAGCGAGGTCAGTGAATGCCGAGT	6.31	5.26	1.83	4.28	0.00119	5	3.79	4.78	0.896	3.3
TCTCGGAGGACACGAAAGGTTAGAGCTCGACATC	1.18	0.89	-0.0791	0.782	-0.852	1.46	0.441	1.69	2.52	2.03
CCGACTGGGGCATACGGTTACCATAAGCCAGCCC	-0.196	-0.252	-0.334	-0.388	-1.21	0.556	1.47	1.77	0.00419	1.13
ATCTCTAGGTAAAGGTTCAGTGAATCCCGAGGAT	0.405	0.578	0.436	0.491	0.67	2.93	4.99	5.83	3.95	5.85
TGTTGTAGATCAATAGAGGTTAAGAAAGTGCGCT	1.03	3.59	1.16	1.94	1.01	1.63	0.0938	0.944	0.473	0.795
TCATATAGGTCAAGGTGAAAGTCGAACGATATGA	6.5	4.65	0.783	3.73	0.775	6.15	8.55	7.65	6.25	7.63
GCGACTAGGGCATCAGCAGGTTACCATAACTTAA	-0.0195	-0.0261	-0.362	-0.000126	-0.683	0.802	1.41	1.17	-0.0852	0.611
CATTACGGGTCACGAGGTTATAGCACGACGAGCG	7.14	6.04	2.06	4.56	1	6.33	8.49	7.3	4.45	6.59
ATATGTAGGTTAGCTGGGGTCATTCAAACTAGGC	5.07	5.84	3.67	5.17	1.92	5.21	5.74	5.36	2.92	4.91
GATACAGGGTCAGCTGGAGGCCAGAGTATGGAAA	5.07	2.76	-0.49	2.38	-0.887	4.47	3.91	3.62	1.24	2.49
AATACAGGGTCATCCTAGGCCAGAGTACGCACAG	7.59	6.64	3.26	5.25	1.72	6.4	6.74	5.93	2.82	4.48
TCGAGTAGGTTACCAATGGGGCATTAAGCTTTCT	-0.382	1.24	-0.459	0.663	-1.11	0.96	0.247	1.17	1.39	1.18
ATCTCTAGGTAAAAGTTCAGCGAATCCCGAGGAT	1.36	1.99	1.58	1.46	0.982	4.39	8.87	8.21	8.78	9.67
ATACCAAGGTGATCGTGAGGTCGTGGATACTAAC	1.71	1.27	0.515	1.39	-0.127	2.17	0.846	0.784	-0.103	0.493
AGAATGAGGATATTAAGATCAGGGAATTGCGGTC	-0.251	-0.424	0.0165	-0.53	-0.355	-0.323	0.311	-0.0295	-0.0325	-0.182
CCGACTGGGGCAGAAAGGCTACCATACCATCCGG	-0.561	-0.818	-0.431	-0.869	-1.41	-0.338	0.703	-0.0777	-0.705	-0.612
ACAGACAGGTGAGTGAAGGTAACTCAACTGGACG	0.515	-0.0792	-0.448	-0.39	-0.735	-0.0249	0.821	0.143	0.0922	-0.0513
TAGCCTAGGTCAGATCGGGCCAGTACACGCTATA	2.56	1.36	-0.186	0.718	-0.385	1.82	0.74	0.997	-0.169	-0.0312
TCATATAAGTAAATGCTAGGTGAAAGTCCGATCT	1.12	1.03	0.543	0.645	0.419	1.3	0.711	2.49	4.34	3.6
CGAACGAGGGCATGAGTTGATAGGAAATGCCGAT	0.317	0.134	-0.459	-0.00432	-0.811	1.27	1.61	1.43	0.315	0.987
GATACAGGGTCAGCTAGATGCCAGAGTATGGAAA	5.08	2.66	-0.125	2.53	-0.514	4.79	4.08	3.48	0.884	2.4
ACTAGCAGGCCAAGTGTCACTCAAGATTAGTCCG	-0.202	-0.345	-0.396	-0.372	-0.742	1.37	1.95	3.56	1.36	2.95
CAAACCAGGTCACCGGAAGGTCAAAGTCCGCATG	7.26	6.79	5.52	6.01	1.71	6.08	7.88	6.92	4.07	6.45
